Assay outcomes as filed in PubChem BioAssay.
The entries come from a sample that favours hits as a whole.
ERG-DNA inh = qHTS for Small Molecule Inhibitors of the ERG Ets/DNA interaction; Transcriptional regulator ERG (Homo sapiens), P11308; fluorescence polarization, His-ERG Ets domain / labelled DNA; Potency, µM (top dose mostly 76.9 µM), inactives show top-dose FP activity, negative = inhibition, most hits filed as inhibitors; 370,000 tested, 0.028% active; AID 624246, 2012; active = well fitted inhibition curve with a large enough effect in the polarisation, with a control signal flat; inconclusive = small, poorly fitted or top-dose-only effect, or effect the other way, or a change in a side signal; inactive = no such curve, though single readings can be large or run the other way; the % refers to the polarisation;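 note: polarization taken with two DNA probes labelled with fluorescein and Texas red; % of control where 0% means no effect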
Target sequence (P11308 whole entry, looked up, the tested form may be a part): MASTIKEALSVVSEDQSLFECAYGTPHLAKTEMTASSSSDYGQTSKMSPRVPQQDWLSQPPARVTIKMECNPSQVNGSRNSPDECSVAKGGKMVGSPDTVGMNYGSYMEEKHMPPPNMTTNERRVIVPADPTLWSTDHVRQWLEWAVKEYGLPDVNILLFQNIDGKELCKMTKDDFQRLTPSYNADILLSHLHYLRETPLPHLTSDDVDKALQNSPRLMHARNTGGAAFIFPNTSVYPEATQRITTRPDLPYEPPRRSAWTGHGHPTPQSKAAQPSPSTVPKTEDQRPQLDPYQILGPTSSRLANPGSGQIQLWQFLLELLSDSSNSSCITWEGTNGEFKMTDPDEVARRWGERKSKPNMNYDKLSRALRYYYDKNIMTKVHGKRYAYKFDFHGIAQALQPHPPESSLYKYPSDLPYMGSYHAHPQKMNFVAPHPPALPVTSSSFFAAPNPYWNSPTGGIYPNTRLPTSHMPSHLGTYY
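His-tagged ERG Ets domain (1 uM in the protein solution; 300mM KCl, 50mM Tris-HCl, 1mM EDTA, 1mM DTT, pH 7.5) received compound, then a probe mix of 5 nM fluorescein-DNA and 100nM Texas-615-DNA. Fluorescence polarization was read for both dyes.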
TR SRC2 fluor cs = Total Fluorescence Counterscreen for Inhibitors of the Interaction of Thyroid Hormone Receptor and Steroid Receptor Coregulator 2 | Potency, µM (highest dose often 106 µM), for inactives: at the highest dose fluorescence change, negative = quenching | TRb/SRC2 Texas Red total fluorescence interference | 280,000 tested, 0.29% active; active = well fitted curve in either direction with a large enough effect; inconclusive = small, poorly fitted or top-dose-only effect; note: % is set by controls: 0 for no effect and ±100 for the full control effect
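Human TRb ligand-binding domain at 0.6 uM with 20 nM Texas Red SRC2 peptide in Tris buffer containing 1 uM T3 and 5% DMSO, incubated with compound 5 h at ambient temperature. Total fluorescence (555/632 nm) calculated as parallel + 2 × perpendicular.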
TRb SRC2 PPI = qHTS for Inhibitors of the Interaction of Thyroid Hormone Receptor and Steroid Receptor Coregulator 2; TRbeta-SRC2 peptide binding, fluorescence polarization; receptor liganded with 1 µM T3; Thyroid hormone receptor beta (Homo sapiens), P10828; 280,000 tested, 0.065% active; Potency, µM (highest dose often 106 µM), for the others: at the highest dose activity change, negative = inhibition, hits mostly inhibitors; active = well fitted inhibition curve with a large enough effect; inconclusive = small, poorly fitted or top-dose-only effect, or effect the other way;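 note: plate controls were bound peptide for no effect and peptide without receptor for full effect; nearly all actives have a fitted effect of over 50% in size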
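A fluorescence polarization screen tested compounds at multiple concentrations against complex formation between 0.6 uM TRb ligand-binding domain and 20 nM Texas Red SRC2 peptide, with 1 uM T3 present; readout after 5 hr.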
Numbers without * were called inactive; ? = inconclusive; / = no result shown; ! = repeats disagree; [ ] = dose if it differs, or a comment. Potency is the fitted concentration of half-maximal effect.

SMILES	ERG-DNA inh	TR SRC2 fluor cs	TRb SRC2 PPI
CN(C)c1ccc(/C=C(/C(=O)c2ccc(Cl)cc2Cl)n2cncn2)cc1	/	31623µM*[quencher]	-8.7%
CCn1cc2nc(SCC(=O)Nc3ccc(OC)c(OC)c3)n(Cc3ccc(OC)cc3)c(=O)c2n1	27.0%	/	/
CCSc1ncc(Cl)c(C(=O)Nc2nc3ccc(OC)cc3s2)n1	-1.1%	2.51µM*[quencher]	?
COC(=O)c1ccc(NC(=O)CC2C(=O)N(c3ccc(Cl)cc3)C(=O)N2Cc2cccs2)cc1 (stereo not given)	1.6%	0.8%	-2.0%
Cc1cc(NC(=O)COc2ccc(Cl)cc2Cl)n(-c2ccccc2)n1	-10.5%	-3.0%	-11.1%
Cc1noc(/C=C/c2ccccc2F)c1S(=O)(=O)N1CCC(C(=O)Nc2ccc(C#N)cc2)CC1	0.7%	0.0%	-1.2%
CCC(=O)Nc1ccc2nc3c(=O)n(C)c(=O)n(C)c3nc2c1	-5.8%	10.4%	2.4%
Cc1nc2[nH]c(=S)n(C)c(=O)c2nc1C	/	-1.9%	-9.1%
CN(C)c1ccc(N/C=C/C(=O)c2ccccc2)cc1	0.4%	44.7µM*[fluorescent]	31.6µM*
COc1cccc(CSc2nc3n(n2)C(c2ccccc2C)C(C(=O)Nc2ccccc2OC)=C(C)N3)c1 (stereo not given)	1.4%	-2.9%	2.1%
C=C[Si](C)(C)O[Si](C)(C)C=C	/	-2.8%[201 µM]	2.9%[201 µM]
CCOc1ccc(-c2nc(Cn3c(=O)cc(-c4ccccc4)c4c(C)nn(C)c43)c(C)o2)cc1	2.8%	2.1%	6.3%
COc1ccc(OCC(O)CN2C(=O)c3ccccc3C2=O)cc1 (stereo not given)	12.6µM*	/	/
CC(C)CC(=O)NC(=S)Nc1ccc(Cl)cn1	-1.3%	3.98µM*[quencher]	-20.7%[53 µM]
CCOCCOCCOCC	/	1.5%[201 µM]	4.1%[201 µM]
C=Cc1ccc(P(c2ccccc2)c2ccccc2)cc1	/	3.2%[201 µM]	11.3%[201 µM]
Cc1nn2c(=O)cc(COC(=O)c3cccc(NC(=O)COc4ccccc4C)c3)nc2s1	16.2%	-1.4%	3.3%
N#CC(C#N)=C1NC2(CCCCC2)Cc2ccccc21	12.5%	-5.3%	-1.7%
FC(F)(F)c1cc(NC(=S)Nc2ccc3cc4ccccc4cc3c2)cc(C(F)(F)F)c1	/	-0.9%	-5.8%
CC(C)=CC(=O)Nc1ccc(S(=O)(=O)Nc2onc(C)c2C)cc1	-3.9%	/	/
C=CC(=O)OCC(C)OCC(C)OCC(C)OC(=O)C=C (stereo not given)	/	-1.8%[201 µM]	-2.6%[201 µM]
Cn1c(NCCCO)nc2c1c(=O)n(Cc1cccc(F)c1)c(=O)n2C	4.6%	-1.1%	0.6%
N#CC(C#N)=c1ccc2c(c1)NC1(CCCCC1)N=2	14.4%	44.7µM*[fluorescent]	?
O=C(Cn1nc(C(F)(F)F)c2c1CCC2)Nc1ccc(Cl)cc1	0.9%	?	-3.4%
CC(C)CCNC(=O)C(CC(C)C)NC(=O)C1OC1C(=O)O (stereo not given)	/	-8.1%	4.3%
SMILES	ERG-DNA inh	TR SRC2 fluor cs	TRb SRC2 PPI
CCCOc1ccccc1C1C(C(=O)Nc2ccccc2)=C(C)Nc2nnnn21 (stereo not given)	-6.9%	0.1µM*[quencher]	-11.3%
COc1ccc(CCNC(=O)c2cnc3sc(N4CCOCC4)nn3c2=O)cc1	-1.5%	?	-5.6%
Cc1ccc(CSc2nc3c(c(=O)[nH]2)C(c2cccc(F)c2F)CC(=O)N3)cc1 (stereo not given)	2.8%	8.91µM*[quencher]	?
CCOC(=O)c1c(NC(=O)/C=C/c2ccc(OC)c(OC)c2)sc(C(C)=O)c1C	3.1%	562µM*[quencher]	-19.4%[53 µM]
CCCn1c(-c2ccc(F)cc2)nc2c(NC3CC4CCC(C3)N4C)nc(C)nc21 (stereo not given)	/	3.1%	1.6%
COC(=O)c1cc2oc3ccccc3c2n1Cc1c(C)cc(C)cc1C	-1.0%	-9.5%	-1.0%
CC(C)c1cccc(C(C)C)c1	/	-1.9%[201 µM]	1.0%[201 µM]
CCC(=O)Nc1cc(-c2nc3ccccc3s2)c(Cl)cc1Cl	-6.5%	35.5µM*[quencher]	-11.0%
Cc1ccc(Cl)cc1N1CCN(C(=O)C2CCN(S(=O)(=O)c3cccc4nonc34)CC2)CC1	15.8%	7.94µM*[quencher]	0.3%
Cc1ccccc1Nc1c(-c2ccccn2)nc2ccccn12	9.7%	0.2%	10.4%
COc1ccc(OC)c2sc(N3CCN(C(=O)C(C)(C)C)CC3)nc12	-1.2%	-0.6%	1.5%
O=C(CCC1N=C2c3ccccc3N=C(SCC(=O)Nc3ccc(F)cc3)N2C1=O)NCc1cccs1 (stereo not given)	-1.6%	-0.4%	4.5%
CCCCc1cc(=O)oc2cc(C)c3c(C(C)(C)C)coc3c12	4.8%	100µM*[quencher]	-4.8%
CCSc1ncc(Cl)c(C(=O)Nc2nc3ccc(Cl)cc3s2)n1	-2.6%	10.0%	2.0%
O=C(C1CCN(S(=O)(=O)c2cccc3nonc23)CC1)N1CCN(c2cccc(Cl)c2)CC1	0.8%	-2.5%	-0.9%
CC[n+]1c(/C=C/Nc2ccccc2)sc2ccccc21	8.0%	44.7µM*[fluorescent]	?
CC[n+]1c(/C=C(\C)Nc2ccccc2)sc2ccccc21	-5.2%	-2.8%	-3.9%
CC1(C)[C@@H](C=C(Cl)Cl)[C@@H]1C(=O)OCc1cccc(Oc2ccccc2)c1	/	-0.4%[201 µM]	-0.7%[201 µM]
O=C(Nc1nnc(S(=O)(=O)N2CCCC2)s1)c1ccc(F)cc1	0.7%	0.7%	-0.6%
CCNCc1ccccc1OCc1ccccc1	2.9%	1.5%	-10.2%
O=C(O)c1ccccc1-c1c2ccc(=O)cc-2oc2cc(O)ccc12	/	14.8%	-23.1%
Cc1cc2nc3ccc(=[N+](C)C)cc-3sc2cc1N	?	44.7µM*[fluorescent]	7.94µM*
Cc1cc(NC(=O)CSc2cc(Cl)ccc2Cl)n(-c2ccccc2)n1	-0.8%	31.6µM*[quencher]	-23.5%[53 µM]
CCn1c(C)nc2cc(C(=O)NNC(=S)Nc3ccc(C)cc3)ccc21	8.6%	2.2%	-1.2%
CCCSc1ncc(Cl)c(C(=O)Nc2nc3ccc(C)cc3s2)n1	-5.5%	8.2%	2.8%
SMILES	ERG-DNA inh	TR SRC2 fluor cs	TRb SRC2 PPI
CCc1ccc(NC(=O)C2CCN(S(=O)(=O)c3ccc4[nH]c5c(c4c3)CCCCC5)CC2)cc1	-0.6%	-0.4%	5.3%
Cc1ccc(C)c(N2CCN(S(=O)(=O)c3ccc(-c4coc(C)n4)cc3)CC2)c1	0.0%	-2.6%	5.0%
O=S(=O)(Nc1ccc(-c2ccc(N3CCCCCC3)nn2)cc1)c1cccc(C(F)(F)F)c1	5.3%	3162µM*[quencher]	-10.3%
COC(=O)NC(c1cccc(C)c1)[C@]1(C(C)=O)CCOC1=O (stereo not given in full)	/	-0.6%[11.2 µM]	-4.7%[11.2 µM]
COc1ccccc1CNC(=O)C1CCN(S(=O)(=O)c2c(C)noc2/C=C/c2cccs2)CC1	14.1%	-1.9%	-13.8%
CCOC(=O)c1ccc(N/C=C/C(=O)C(C)(C)C)cc1	-3.2%	0.4%	2.5%
